{"source": "the supplement of paper PMC8728848", "test_in_all_cases": "glycan array binding signal (z-score within array); higher = stronger binding", "key": {"[1]": {"tested_on": "Neu5Ac(a2-3)Gal(b1-4)GlcNAc6S", "conditions": "glycan notation: IUPAC condensed, linker removed", "method_in_brief": "(§1)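 From the Consortium for Functional Glycomics database, 3228 arrays were curated, keeping only those whose protein sequence was available. Binding is given as a within-array Z-score averaged across arrays sharing a protein sequence and across linkers. Negative Z-scores can be read as non-binding.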"}, "[2]": {"tested_on": "Neu5Ac(a2-3)Gal(b1-4)GlcNAc(b1-3)Gal(b1-4)GlcNAc(b1-3)Gal(b1-4)GlcNAc", "conditions": "glycan notation: IUPAC condensed, linker removed", "method_in_brief": "as §1"}, "[3]": {"tested_on": "Neu5Ac(a2-3)Gal(b1-4)GlcNAc(b1-3)Gal(b1-4)GlcNAc", "conditions": "glycan notation: IUPAC condensed, linker removed", "method_in_brief": "as §1"}, "[4]": {"tested_on": "Neu5Ac(a2-3)Gal(b1-4)[Fuc(a1-3)]GlcNAc", "conditions": "glycan notation: IUPAC condensed, linker removed", "method_in_brief": "as §1"}, "[5]": {"tested_on": "Neu5Ac(a2-3)Gal6S(b1-4)GlcNAc", "conditions": "glycan notation: IUPAC condensed, linker removed", "method_in_brief": "as §1"}, "[6]": {"tested_on": "Neu5Ac(a2-3)Gal(b1-4)[Fuc(a1-3)]GlcNAc(b1-3)GalNAc", "conditions": "glycan notation: IUPAC condensed, linker removed", "method_in_brief": "as §1"}, "[7]": {"tested_on": "Neu5Ac(a2-3)Gal(b1-4)[Fuc(a1-3)]GlcNAc(b1-6)[Gal(b1-3)]GalNAc", "conditions": "glycan notation: IUPAC condensed, linker removed", "method_in_brief": "as §1"}, "[8]": {"tested_on": "Neu5Ac(a2-3)Gal(b1-4)GlcNAc(b1-3)Gal(b1-4)GlcNAc(b1-3)[Neu5Ac(a2-3)Gal(b1-4)GlcNAc(b1-3)Gal(b1-4)GlcNAc(b1-6)]GalNAc", "conditions": "glycan notation: IUPAC condensed, linker removed", "method_in_brief": "as §1"}, "[9]": {"tested_on": "Neu5Ac(a2-3)Gal(b1-4)GlcNAc(b1-3)[Neu5Ac(a2-3)Gal(b1-4)GlcNAc(b1-6)]GalNAc", "conditions": "glycan notation: IUPAC condensed, linker removed", "method_in_brief": "as §1"}, "Neu5Ac(a2-3)Gal(b1-4)Glc": {"tested_on": "Neu5Ac(a2-3)Gal(b1-4)Glc", "conditions": "glycan notation: IUPAC condensed, linker removed; mutation: R125K", "method_in_brief": "as §1"}, "[10]": {"tested_on": "Neu5Ac(a2-3)Gal(b1-4)[Fuc(a1-3)]GlcNAc(b1-3)Gal(b1-4)GlcNAc", "conditions": "glycan notation: IUPAC condensed, linker removed; mutation: R125K", "method_in_brief": "as §1"}, "[11]": {"tested_on": "Neu5Ac(a2-3)Gal(b1-4)[Fuc(a1-3)]GlcNAc(b1-3)Gal", "conditions": "glycan notation: IUPAC condensed, linker removed", "method_in_brief": "as §1"}, "[12]": {"tested_on": "Neu5Ac(a2-3)Gal(b1-4)[Fuc(a1-3)]GlcNAc6S", "conditions": "glycan notation: IUPAC condensed, linker removed", "method_in_brief": "as §1"}, "[13]": {"tested_on": "Neu5Ac(a2-3)Gal(b1-4)GlcNAc(b1-3)Gal", "conditions": "glycan notation: IUPAC condensed, linker removed", "method_in_brief": "as §1"}, "[14]": {"tested_on": "Neu5Ac(a2-3)Gal(b1-4)GlcNAc(b1-6)GalNAc", "conditions": "glycan notation: IUPAC condensed, linker removed", "method_in_brief": "as §1"}, "[15]": {"tested_on": "Neu5Ac(a2-3)Gal(b1-4)[Fuc(a1-3)]GlcNAc(b1-3)Gal(b1-4)[Fuc(a1-3)]GlcNAc(b1-3)Gal(b1-4)[Fuc(a1-3)]GlcNAc", "conditions": "glycan notation: IUPAC condensed, linker removed", "method_in_brief": "as §1"}, "[16]": {"tested_on": "Neu5Ac(a2-3)Gal(b1-4)GlcNAc(b1-3)Gal(b1-4)[Fuc(a1-3)]GlcNAc", "conditions": "glycan notation: IUPAC condensed, linker removed", "method_in_brief": "as §1"}, "[17]": {"tested_on": "Neu5Ac(a2-3)Gal(b1-4)GlcNAc(b1-6)[Gal(b1-3)]GalNAc", "conditions": "glycan notation: IUPAC condensed, linker removed", "method_in_brief": "as §1"}, "[18]": {"tested_on": "Neu5Ac(a2-3)Gal(b1-4)GlcNAc", "conditions": "glycan notation: IUPAC condensed, linker removed", "method_in_brief": "as §1"}, "[19]": {"tested_on": "Neu5Ac(a2-3)Gal(b1-4)GlcNAc(b1-6)[Neu5Ac(a2-3)Gal(b1-3)]GalNAc", "conditions": "glycan notation: IUPAC condensed, linker removed", "method_in_brief": "as §1"}}, "note": "The entries come from a sample that favours the strongest signals as a whole."}
{"substance": "CHT (Homo sapiens)", "values": [{"measurement": "glycan array binding signal (z-score)", "setting": "[1]; mutation: D138V, E140I", "value": -0.118}]}
{"substance": "C3b (Homo sapiens), P01024", "values": [{"measurement": "glycan array binding signal (z-score)", "setting": "[2]", "value": 0.362}, {"measurement": "glycan array binding signal (z-score)", "setting": "[3]", "value": -0.787}, {"measurement": "glycan array binding signal (z-score)", "setting": "[4]", "value": 0.03}]}
{"substance": "wLAT-1A (Homo sapiens), Q01650", "values": [{"measurement": "glycan array binding signal (z-score)", "setting": "[5]", "value": 0.097}]}
{"substance": "Neurocan (Homo sapiens), O14594", "values": [{"measurement": "glycan array binding signal (z-score)", "setting": "[6]", "value": 4.45}, {"measurement": "glycan array binding signal (z-score)", "setting": "[7]", "value": 3.52}, {"measurement": "glycan array binding signal (z-score)", "setting": "[5]", "value": -1.3}]}
{"substance": "Siglec-8 (Homo sapiens), Q9NYZ4", "values": [{"measurement": "glycan array binding signal (z-score)", "setting": "[2]; mutation: R125K", "value": -0.378}, {"measurement": "glycan array binding signal (z-score)", "setting": "[8]", "value": -0.138}, {"measurement": "glycan array binding signal (z-score)", "setting": "[9]", "value": -0.207}, {"measurement": "glycan array binding signal (z-score)", "setting": "Neu5Ac(a2-3)Gal(b1-4)Glc", "value": 6.29}, {"measurement": "glycan array binding signal (z-score)", "setting": "[10]", "value": -0.182}, {"measurement": "glycan array binding signal (z-score)", "setting": "[11]; mutation: R125K", "value": 0.14}, {"measurement": "glycan array binding signal (z-score)", "setting": "[12]; mutation: R125K", "value": -0.382}, {"measurement": "glycan array binding signal (z-score)", "setting": "[5]", "value": 16.9}]}
{"substance": "MpAFP RI GFP (Marinomonas primoryensis)", "values": [{"measurement": "glycan array binding signal (z-score)", "setting": "[13]", "value": -0.665}, {"measurement": "glycan array binding signal (z-score)", "setting": "[14]", "value": -0.342}, {"measurement": "glycan array binding signal (z-score)", "setting": "[7]", "value": 0.494}, {"measurement": "glycan array binding signal (z-score)", "setting": "[5]", "value": -0.72}]}
{"substance": "Aggrecan (Rattus norvegicus), NP_071526", "values": [{"measurement": "glycan array binding signal (z-score)", "setting": "[15]", "value": -0.136}]}
{"substance": "6RG (Lolium perenne)", "values": [{"measurement": "glycan array binding signal (z-score)", "setting": "[16]", "value": -0.244}, {"measurement": "glycan array binding signal (z-score)", "setting": "[17]", "value": -0.075}, {"measurement": "glycan array binding signal (z-score)", "setting": "[12]", "value": -0.352}]}
{"substance": "HARE (Homo sapiens), Q8WWQ8", "values": [{"measurement": "glycan array binding signal (z-score)", "setting": "[18]", "value": -0.41}]}
{"substance": "PILRb (Mus musculus), Q2YSF2", "values": [{"measurement": "glycan array binding signal (z-score)", "setting": "[12]", "value": -0.229}]}
{"substance": "Avaren (Actinomycete K97)", "values": [{"measurement": "glycan array binding signal (z-score)", "setting": "[19]", "value": -0.138}, {"measurement": "glycan array binding signal (z-score)", "setting": "[1]", "value": -0.116}]}
{"substance": "CHI3L1 (Homo sapiens), P36222", "values": [{"measurement": "glycan array binding signal (z-score)", "setting": "[6]", "value": -0.075}, {"measurement": "glycan array binding signal (z-score)", "setting": "[11]", "value": -0.104}]}
{"substance": "Regenerating Gene IV (Homo sapiens), Q9BYZ8", "values": [{"measurement": "glycan array binding signal (z-score)", "setting": "[7]", "value": 0.692}]}
{"substance": "PILRa (Mus musculus), Q2YSF3", "values": [{"measurement": "glycan array binding signal (z-score)", "setting": "[3]", "value": 1.21}, {"measurement": "glycan array binding signal (z-score)", "setting": "[19]", "value": -0.272}]}
{"substance": "6RG (Lolium perenne), B9U140", "values": [{"measurement": "glycan array binding signal (z-score)", "setting": "[5]", "value": 1.4}]}
